Screens deposited in PubChem by National Center for Advancing Translational Sciences (NCATS).
PLK1 PBD inh: blocks phosphopeptide binding to human PLK1 polo-box domain; 360,000 compounds, 2.8% hits; Plk1 PBD binding of FITC phosphopeptide, fluorescence polarization; Potency, µM, usual class: inhibitors; AID 720504; P53350; further: series mostly up to about 57 µM; nearly all actives have a fitted effect of over 65% in size
HP1b chromo inh: blocks HP1-beta chromodomain binding to methylated histone tails; Potency, µM (titrated, usually from 114 µM), actives largely listed as inhibitors; 390,000 compounds, 0.56% hits; P83916; AID 540317; AlphaScreen HP1-beta / biotin-H3K9me3 peptide binding; further: nearly all actives have a fitted effect of over 70% in size
Target sequence (P83916 whole entry, looked up): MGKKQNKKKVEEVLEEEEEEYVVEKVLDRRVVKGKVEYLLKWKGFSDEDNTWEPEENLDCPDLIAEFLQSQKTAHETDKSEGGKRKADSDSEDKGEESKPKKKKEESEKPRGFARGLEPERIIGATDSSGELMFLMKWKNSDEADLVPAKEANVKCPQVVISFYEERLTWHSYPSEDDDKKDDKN
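HP1-beta protein (50 nM final) preincubated 30 min at room temperature with biotinylated H3(1-18)K9me3 peptide (50 nM) in PBS pH 7.4, 0.01% Tween-20, then compound added for 30 min. AlphaScreen streptavidin donor/nickel chelate acceptor beads (10 ug/mL final), 30 min dark, luminescence read.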
G9a block: blocks human histone lysine methyltransferase G9a; Q96KQ7; G9a H3K9 monomethylation, AlphaScreen, 2 h; Potency, µM (highest dose often 102 µM), hits mostly inhibitors; 350,000 compounds, 8.8% hits; AID 504332; further: nearly all actives have a fitted effect of over 75% in size
Target sequence (Q96KQ7 913-1193 limits assumed): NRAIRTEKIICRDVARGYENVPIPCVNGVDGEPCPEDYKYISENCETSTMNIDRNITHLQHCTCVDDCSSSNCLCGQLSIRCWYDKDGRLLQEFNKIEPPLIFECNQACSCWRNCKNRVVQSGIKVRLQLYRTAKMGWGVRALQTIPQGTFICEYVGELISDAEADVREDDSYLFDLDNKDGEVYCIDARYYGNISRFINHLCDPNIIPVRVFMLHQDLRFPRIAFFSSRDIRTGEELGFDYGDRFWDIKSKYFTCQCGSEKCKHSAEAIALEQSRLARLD
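Readings reflect AlphaScreen signal from monomethyl-H3K9 antibody detection. HMT at 20 nM; substrate b-H3K9 500 nM; cofactor SAM 20 uM; 2 h RT reaction; compounds tested as titrations in qHTS with 15 min preincubation.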
BAZ2B inh: BAZ2B (human) inhibition; Potency, µM (highest dose often 114 µM), usual class: inhibitors; 360,000 compounds, 4.4% hits; AlphaScreen BAZ2B-H3K14Ac peptide displacement; further: nearly all actives have a fitted effect of over 60% in size
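Multi-concentration screen (max 110 uM) measuring displacement of acetylated histone H3 peptide from BAZ2B by AlphaScreen, using 50 nM protein, 50 nM peptide and 10 ug/mL streptavidin donor plus Ni-chelate acceptor beads.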
PI5P4Ka inh: inhibitors of human PI5P4K alpha | P48426 | PI5P4Kalpha enzyme, ADP-Glo luminescence, 60 min; stronger effect = lower value | max response, % | 330,000 compounds, 1.2% hits | AID 652105; active means max response of -50% or lower; inconclusive means between -30% and -50%; inactive means -30% or higher; further: value at the top dose of about 77 µM
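ADP-Glo luminescence end-point read after a 60 min room-temperature kinase reaction of PI5P4Kalpha plus substrate, initiated with ATP at 5 microM final. Buffer: 0.038 M HEPES pH 7.4, EGTA, 0.1% CHAPS, 5% DMSO.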
JMJD2A Tudor inh: inhibitors of human JMJD2A Tudor domain; AlphaScreen JMJD2A-Tudor / H3K4me3 peptide binding; Potency, µM (top dose mostly 114 µM), hits mostly inhibitors; 390,000 compounds, 4.4% hits; AID 504339; further: nearly all actives have a fitted effect of over 50% in size
Large screens that a line does not name were inactive. In the library only some 12% were active in any assay of this set; here they are far more common. Unless noted, the call rests on the fitted dose curve; in most records, active means well fitted curve in the direction sought with a large enough effect; inconclusive means small, poorly fitted or top-dose-only effect, or another doubt; inactive means no such curve, though single readings can be large; an effect the other way counts as inactive or inconclusive.

NC(=O)Nn1c(CCC(=O)O)ccc1-c1ccc(Cl)cc1	none
O=C(CSc1nc(-c2ccccc2)c(-c2ccccc2)[nH]1)NCC1CCCO1 (centres undefined)	G9a block 28µM, BAZ2B inh inconclusive
COC(=O)c1sccc1NC(=O)CN(C)NS(=O)(=O)c1ccc(Cl)cc1	none (no result: PI5P4Ka inh)
Cc1noc(C)c1-c1ccc(C(=O)NCCc2ccccc2)c2occc12	none (no result: HP1b chromo inh, G9a block, BAZ2B inh, JMJD2A Tudor inh)
O=c1c(-c2cc(F)cc(F)c2)nc2cncnc2n1-c1ccccc1	none (no result: PLK1 PBD inh, HP1b chromo inh, BAZ2B inh, PI5P4Ka inh, JMJD2A Tudor inh)
CC(=O)Nc1ccc(NC(=O)C2CCCCN2S(=O)(=O)c2ccc(C(C)(C)C)cc2)cc1 (centres undefined)	none
CC(=O)Oc1c(-c2ccc(Br)o2)oc2ccccc2c1=O	G9a block inconclusive
COC(=O)C1=C(C)N(CCCC(=O)O)C(=O)NC1c1ccc(Br)cc1 (centres undefined)	PI5P4Ka inh -99 (no result: G9a block)
NS(=O)(=O)c1ccc(Sc2nc3ccccc3s2)c([N+](=O)[O-])c1	G9a block 45µM, JMJD2A Tudor inh inconclusive
Cc1cccc(N2CCN(c3ccc(NC(=O)c4ccccc4)cc3C(=O)O)CC2C)c1 (centres undefined)	G9a block inconclusive, BAZ2B inh 79µM, JMJD2A Tudor inh 89µM (no result: PLK1 PBD inh, PI5P4Ka inh)
COc1ccc(S(=O)(=O)Nc2c(C(=O)O)[nH]c3ccc(OC)cc23)c(OC)c1	PLK1 PBD inh 15µM, HP1b chromo inh 45µM, G9a block 2.2µM, BAZ2B inh 45µM, JMJD2A Tudor inh 18µM
CC1=C([N+](=O)[O-])C(c2ccccc2C(F)(F)F)NC(=O)N1C (centres undefined)	none
O=C(O)CC(CN1C(=O)c2ccccc2C1=O)c1ccccc1 (centres undefined)	none (no result: G9a block, BAZ2B inh)
Cn1c(=O)c(=O)n(C)c2cc(N3CCCC3)c(NC(=O)c3ccccc3F)cc21	none (no result: PLK1 PBD inh, PI5P4Ka inh)
Cc1ccc(Sc2ccc(/C=N/O)cc2[N+](=O)[O-])cc1	G9a block inconclusive, BAZ2B inh inconclusive, JMJD2A Tudor inh 45µM
CC1=C(C(=O)Nc2cccc(C(=O)NC3CCCCC3C)c2)SCCO1 (centres undefined)	BAZ2B inh inconclusive
Cn1c(SCC#N)nnc1-c1cnccn1	G9a block 1.4µM (no result: PI5P4Ka inh)
C/C(N)=C(/C#N)C(=O)COC(=O)c1ccccc1Oc1ccccc1	PLK1 PBD inh 27µM, JMJD2A Tudor inh inconclusive
COC(=O)c1ccccc1-c1ccc(/C=N/NC(N)=O)o1	G9a block inconclusive
COC(=O)c1c(NC(=O)CN2C(=O)NC3(CCC(C)CC3)C2=O)sc2c1CCC2 (centres undefined)	none
COc1ccc(OCC(=O)N/N=C/c2cccc3cccnc23)cc1	JMJD2A Tudor inh 79µM (no result: G9a block, BAZ2B inh)
CCOC(=O)c1cc(OC(=O)c2cccc(F)c2)n(-c2ccccc2)n1	BAZ2B inh inconclusive, JMJD2A Tudor inh inconclusive (no result: PLK1 PBD inh, PI5P4Ka inh)
Oc1c(CN2CCOCC2)cc(CN2CCOCC2)c(O)c1O	PLK1 PBD inh 1.7µM, HP1b chromo inh 6.3µM, JMJD2A Tudor inh 11µM (no result: G9a block, BAZ2B inh)
COc1ccc(C2C(=O)N(C3CCC(C)CC3)CC(=O)N2C2CCCC2)cc1OC (centres undefined)	none (no result: PLK1 PBD inh, PI5P4Ka inh)
O=S(=O)(O)c1cccc2cccnc12	JMJD2A Tudor inh inconclusive (no result: PLK1 PBD inh, G9a block, BAZ2B inh, PI5P4Ka inh)
COc1cccc(C2NC(=S)NC(C)=C2C(=O)c2ccccc2)c1OC (centres undefined)	G9a block 22µM, BAZ2B inh inconclusive
CCOc1ccc(NC(=S)NCCCn2ccnc2)cc1	none
Nc1nonc1-n1nnc(C(=O)N/N=C/c2ccc(Cl)cc2Cl)c1CN1CCCCC1	G9a block 35µM
COc1ccc(C(C[N+](=O)[O-])c2c(C)cc3ccccn23)cc1 (centres undefined)	G9a block 35µM, BAZ2B inh inconclusive, JMJD2A Tudor inh inconclusive
N#C/C(=C\c1ccc(O)c(O)c1)S(=O)(=O)c1ccccc1	HP1b chromo inh inconclusive, G9a block 3.16µM, BAZ2B inh 10µM, JMJD2A Tudor inh inconclusive
